# Out of some 290,000 compounds screened, about 110 (0.038%) were called active. Inconclusive results (about 3%) are left out. The entries come from a sample that favours actives as a whole. Unmarked numbers belong to inactive results. Calls come from the whole dose curve; as a rule, active = well fitted inhibition curve with a large enough effect in the polarisation, with a control signal flat (not every such curve was filed as active); inconclusive = small, poorly fitted or top-dose-only effect, or effect the other way, or a change in a side signal; inactive = no such curve, though single readings can be large or run the other way; the % refers to the polarisation.
# Target: Histone-lysine N-methyltransferase 2A (Homo sapiens) (UniProt Q03164)
# Assay: qHTS Fluorescence Polarization Assay for Inhibitors of MLL CXXC domain - DNA interaction
# Conditions: MLL-CXXC / FITC-HOXA9 DNA fluorescence polarization; series mostly up to 115 µM; activity change, negative = inhibition: at the top concentration
# Text: NIH Chemical Genomics Center [NCGC] NIH Molecular Libraries Probe Production centers Network [MLPCN] MLPCN Grant: DA027717-01A1 Assay Submitter (PI): John Bushweller NCGC Assay Overview: The MLL (Mixed Lineage Luekemia) gene is involved in chromosomal translocation that results in either acute lymphoid leukemia (ALL) or acute myeloid leukemia (AML). Chromasomal translocation of MLL gene is responsible for the fusion of N-terminal MLL to more than 60 different partner genes in frame. Many of the MLL partner genes contain transcription activation domains or function as transcriptional activators. Despite the heterogeneity of fusion partners, the N-terminus of MLL fusion proteins always consists of the N-terminal menin binding motif and the CXXC domain. The MLL-CXXC domain specifically recognizes unmethylated CpG sequences of the HOX-A gene. Disruption of the MLL-CXXC and HOX-A gene interaction leads to down regulation of HOX-A gene expression and may potentially reverse leukemogenesis. We have miniaturized and optimized an in-vitro assay to screen for inhibitors of the MLL-CXXC domain and HOX-A DNA interaction, which could have utility in MLL fusion leukemias.
# The affinity purified MLL-CXXC domain, unlabeled HOX-A9 DNA strand, fluorescein (FLSN) labeled HOX-A9 DNA strand were kindly supplied by the laboratory of Dr. John Bushweller, University of Virginia. All reagents were stored in single use aliquots at -80C. Assay Reagents: Assay buffer: 50 mM TRIS-HCl pH 7.5, 50 mM NaCl, 1 mM DTT. Add 0.05% BSA prior to reaction setup. Assay Procedure: 1.Dispense 1 ul of a 7 uM MLL-CXXC solution prepared in assay buffer into column 1-48. 2.Transfer 23 nl of compounds and unlabeled HOX-A9 per well. 3.Incubate for 5 minutes at ambient. 4.Dispense 1ul of a 50 nM FLSN-HOX-A9 solution prepared in assay buffer into columns 1-48 5.Centrifuge for 30 seconds at 1000 RPM. 6.Incubate for 30 minutes at ambient. 7.Read using the Envision reader fluorescent polarization protocol.
# Sequence of Histone-lysine N-methyltransferase 2A (Homo sapiens) (Q03164 whole entry, looked up, the tested form may be a part): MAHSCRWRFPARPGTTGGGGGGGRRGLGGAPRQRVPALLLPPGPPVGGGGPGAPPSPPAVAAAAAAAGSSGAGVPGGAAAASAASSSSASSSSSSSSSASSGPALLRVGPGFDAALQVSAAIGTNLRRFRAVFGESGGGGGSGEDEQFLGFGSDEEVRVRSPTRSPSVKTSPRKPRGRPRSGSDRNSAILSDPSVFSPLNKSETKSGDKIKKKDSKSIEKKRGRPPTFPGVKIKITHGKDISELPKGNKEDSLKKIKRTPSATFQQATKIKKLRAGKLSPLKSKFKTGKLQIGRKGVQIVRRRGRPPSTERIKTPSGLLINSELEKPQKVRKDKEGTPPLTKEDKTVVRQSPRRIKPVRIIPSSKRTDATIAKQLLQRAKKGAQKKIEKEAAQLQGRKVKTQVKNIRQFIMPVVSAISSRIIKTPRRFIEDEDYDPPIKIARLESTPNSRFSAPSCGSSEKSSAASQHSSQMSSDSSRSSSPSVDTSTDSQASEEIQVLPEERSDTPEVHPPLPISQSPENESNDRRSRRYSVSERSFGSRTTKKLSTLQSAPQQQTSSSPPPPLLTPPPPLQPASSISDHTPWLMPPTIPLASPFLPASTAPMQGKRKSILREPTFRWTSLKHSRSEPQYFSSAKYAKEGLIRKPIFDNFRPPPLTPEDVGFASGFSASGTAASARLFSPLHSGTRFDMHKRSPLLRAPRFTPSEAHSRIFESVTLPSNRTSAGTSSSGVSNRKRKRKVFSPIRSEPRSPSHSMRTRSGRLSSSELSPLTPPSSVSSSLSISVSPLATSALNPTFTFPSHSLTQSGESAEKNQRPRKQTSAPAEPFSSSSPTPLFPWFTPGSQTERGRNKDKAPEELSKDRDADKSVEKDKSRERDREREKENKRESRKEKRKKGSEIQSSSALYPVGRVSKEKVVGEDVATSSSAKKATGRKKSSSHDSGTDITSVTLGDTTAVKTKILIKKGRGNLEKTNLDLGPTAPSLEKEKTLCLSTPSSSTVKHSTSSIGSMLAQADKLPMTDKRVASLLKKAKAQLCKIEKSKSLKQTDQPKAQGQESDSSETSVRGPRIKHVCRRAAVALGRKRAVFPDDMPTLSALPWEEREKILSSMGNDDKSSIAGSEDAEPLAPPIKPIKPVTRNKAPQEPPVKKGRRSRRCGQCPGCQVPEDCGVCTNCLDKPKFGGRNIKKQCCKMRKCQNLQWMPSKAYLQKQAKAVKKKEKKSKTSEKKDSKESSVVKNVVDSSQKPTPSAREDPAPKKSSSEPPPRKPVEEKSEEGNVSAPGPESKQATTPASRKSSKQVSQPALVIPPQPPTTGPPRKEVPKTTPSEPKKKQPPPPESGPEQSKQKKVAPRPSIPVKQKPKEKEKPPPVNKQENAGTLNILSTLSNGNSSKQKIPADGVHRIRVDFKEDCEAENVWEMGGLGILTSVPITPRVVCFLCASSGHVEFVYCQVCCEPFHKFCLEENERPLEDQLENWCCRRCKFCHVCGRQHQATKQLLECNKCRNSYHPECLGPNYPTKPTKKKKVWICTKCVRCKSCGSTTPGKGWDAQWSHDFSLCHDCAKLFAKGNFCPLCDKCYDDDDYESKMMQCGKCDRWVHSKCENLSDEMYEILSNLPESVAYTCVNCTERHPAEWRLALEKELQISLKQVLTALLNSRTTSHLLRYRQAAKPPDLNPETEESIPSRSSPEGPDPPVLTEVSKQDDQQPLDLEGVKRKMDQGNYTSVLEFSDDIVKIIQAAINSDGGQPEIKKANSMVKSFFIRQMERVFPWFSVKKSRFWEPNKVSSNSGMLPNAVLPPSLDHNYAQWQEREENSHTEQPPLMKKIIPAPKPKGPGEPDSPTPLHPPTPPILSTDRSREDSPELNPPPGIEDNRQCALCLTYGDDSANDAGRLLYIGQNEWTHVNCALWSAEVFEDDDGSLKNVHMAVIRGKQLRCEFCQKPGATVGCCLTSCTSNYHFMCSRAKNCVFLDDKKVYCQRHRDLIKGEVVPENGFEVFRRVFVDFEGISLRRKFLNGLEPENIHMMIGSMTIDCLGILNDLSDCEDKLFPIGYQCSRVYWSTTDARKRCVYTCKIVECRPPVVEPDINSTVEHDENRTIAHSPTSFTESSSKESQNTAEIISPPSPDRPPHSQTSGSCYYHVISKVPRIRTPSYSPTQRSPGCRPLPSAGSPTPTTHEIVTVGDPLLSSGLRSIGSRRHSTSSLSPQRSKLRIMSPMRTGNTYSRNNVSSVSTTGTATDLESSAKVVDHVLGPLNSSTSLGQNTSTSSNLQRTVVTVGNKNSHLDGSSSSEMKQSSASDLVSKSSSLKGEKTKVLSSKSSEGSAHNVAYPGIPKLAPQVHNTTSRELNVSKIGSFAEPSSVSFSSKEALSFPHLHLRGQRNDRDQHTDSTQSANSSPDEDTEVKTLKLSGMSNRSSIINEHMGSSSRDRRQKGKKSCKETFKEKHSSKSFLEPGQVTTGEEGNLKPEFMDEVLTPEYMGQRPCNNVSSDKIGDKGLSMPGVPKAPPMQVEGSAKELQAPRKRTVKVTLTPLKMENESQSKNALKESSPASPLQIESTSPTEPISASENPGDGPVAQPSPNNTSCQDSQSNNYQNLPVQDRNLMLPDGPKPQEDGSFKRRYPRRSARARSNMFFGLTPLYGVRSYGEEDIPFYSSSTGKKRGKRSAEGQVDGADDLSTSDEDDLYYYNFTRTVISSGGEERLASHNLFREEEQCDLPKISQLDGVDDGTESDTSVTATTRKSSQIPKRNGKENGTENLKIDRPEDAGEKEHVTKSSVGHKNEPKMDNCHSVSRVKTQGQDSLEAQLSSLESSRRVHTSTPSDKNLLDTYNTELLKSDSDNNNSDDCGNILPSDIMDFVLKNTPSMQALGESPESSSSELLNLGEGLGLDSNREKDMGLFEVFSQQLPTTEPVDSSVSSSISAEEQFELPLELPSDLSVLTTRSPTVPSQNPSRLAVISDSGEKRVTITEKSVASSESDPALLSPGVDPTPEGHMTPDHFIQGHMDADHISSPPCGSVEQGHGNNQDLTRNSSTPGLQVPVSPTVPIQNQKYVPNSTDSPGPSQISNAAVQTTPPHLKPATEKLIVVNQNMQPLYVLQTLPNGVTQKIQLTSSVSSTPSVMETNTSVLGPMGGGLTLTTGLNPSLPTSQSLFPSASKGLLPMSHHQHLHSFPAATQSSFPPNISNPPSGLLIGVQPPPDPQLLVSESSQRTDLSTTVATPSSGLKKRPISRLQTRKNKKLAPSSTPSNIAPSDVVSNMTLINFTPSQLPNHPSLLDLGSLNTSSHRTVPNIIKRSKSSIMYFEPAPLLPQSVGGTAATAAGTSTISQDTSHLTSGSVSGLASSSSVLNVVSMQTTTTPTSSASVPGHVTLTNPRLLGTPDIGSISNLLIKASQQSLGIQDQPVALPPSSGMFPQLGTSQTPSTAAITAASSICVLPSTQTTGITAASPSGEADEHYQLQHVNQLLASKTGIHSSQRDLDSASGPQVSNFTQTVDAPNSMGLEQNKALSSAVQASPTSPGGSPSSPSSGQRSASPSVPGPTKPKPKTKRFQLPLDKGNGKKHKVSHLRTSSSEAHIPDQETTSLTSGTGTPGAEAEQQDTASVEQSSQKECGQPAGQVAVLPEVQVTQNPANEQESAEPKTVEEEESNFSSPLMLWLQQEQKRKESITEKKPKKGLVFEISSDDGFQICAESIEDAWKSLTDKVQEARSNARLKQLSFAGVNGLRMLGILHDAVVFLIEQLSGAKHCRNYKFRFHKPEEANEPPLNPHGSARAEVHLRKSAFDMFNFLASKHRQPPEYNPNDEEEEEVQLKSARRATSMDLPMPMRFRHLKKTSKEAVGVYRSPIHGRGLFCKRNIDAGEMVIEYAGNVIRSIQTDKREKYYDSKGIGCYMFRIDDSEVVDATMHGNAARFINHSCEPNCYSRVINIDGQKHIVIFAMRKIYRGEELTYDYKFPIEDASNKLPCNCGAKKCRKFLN
Compound,"activity change, negative = inhibition",Potency
Clc1ccc(C(Cn2ccnc2)OCc2ccsc2Cl)c(Cl)c1 (centres undefined),0.809%,–
Cc1ccc(NS(=O)(=O)c2c(C)[nH]c(C)c2C(=O)N2CCCCC2)c(C)c1,1.83%,–
COc1ccc(-c2cc(=O)oc3cc(OC(C)C(=O)Nc4ccc(CN5CCOCC5)cc4)ccc23)cc1 (centres undefined),16.7%,–
Cc1cccc(-c2noc(CCC(=O)NC3CCCC3)n2)c1,3.93%,–
Cc1ccc(/C=C2/SC(=S)N(CCC(=O)NCCCN3CCOCC3)C2=O)cc1,-11.8%,–
O=C(CCS(=O)(=O)c1ccccc1)NC1CCCC1,-6.29%,–
CCN(CC(=O)Nc1ccc2c(c1)OCO2)S(=O)(=O)c1ccccc1,4.81%,–
COc1ccc(C)cc1Nc1nc(C)nc2c1oc1ccccc12,15.3%,–
CC(C(=O)Nc1ccc(O)c(C(=O)O)c1)N1C(=O)/C(=C/c2cccs2)SC1=S (centres undefined),15.5%,–
COc1ccc(N(CC(=O)Nc2cc(OC)cc(OC)c2)S(=O)(=O)c2c(C)n[nH]c2C)cc1,-2.83%,–
O=C(N/N=C/c1cccnc1)c1ccc(NC(=O)c2ccc(F)cc2)cc1,–,inactive
O=C(COc1ccc(Cl)cc1)Nc1ccc2c(c1)OCO2,-10.7%,–
CN1C(=O)CN2CCc3ccccc3C2c2cc(Cl)ccc21 (centres undefined),6.84%,–
C[C@H](C(=O)CC(=O)OC(C)(C)C)[C@H](O)c1ccc(C(F)(F)F)cc1,5.01%,–
Cc1cn([C@H]2CC(F)[C@@H](CO)O2)c(=O)[nH]c1=O (some centres undefined),-6.09%,–
CSc1ccccc1OCc1cc(C(=O)N2C[C@H]3CC[C@H]2C3)no1,4.47%,–
Cc1cccc(C)c1NC(=O)CS(=O)CC(=O)N1CCN(c2ccccc2)CC1 (centres undefined),2.84%,–
CC(C)NC(=O)C(c1ccc(F)cc1)N(C(=O)CCC(=O)Nc1ccccn1)c1ccccc1F (centres undefined),-3.67%,–
Cc1ccc(C(=O)N2CC(=O)Nc3ccc(F)cc3C2c2ccc(F)cc2)cc1 (centres undefined),10.6%,–
CCOC(CNC(=O)C(=O)NCC(c1ccco1)N1CCN(c2ccc(OC)cc2)CC1)OCC (centres undefined),-8.29%,–
Cc1ccc(CNC(=O)C(=O)c2cn(CC(=O)N3CCCC3)c3ccccc23)cc1,1.78%,–
CC(=O)NC(Cc1c[nH]c2ccccc12)C(=O)NCCc1ccccc1 (centres undefined),4.26%,–
CN(C(=O)c1ccccc1)c1nccnc1C#N,-18.4%,–
COc1cc([N+](=O)[O-])cc([N+](=O)[O-])c1NC(=O)N1CCOCC1,-1.05%,–
COc1cccc(N(CC(=O)NC2CCCC2)C(=O)Cn2nnc(-c3ccc(C)o3)n2)c1,25.6%,–

Compound,"activity change, negative = inhibition",Potency
C[C@H](NC(=O)C1CC(=O)N(c2ccc3c(c2)OCCO3)C1)C(=O)N1CCC(C(=O)O)CC1 (some centres undefined),13.2%,–
O=C(COc1ccc(Cl)cc1Cl)N/N=C/c1ccccn1,24%,–
COc1ccc2c(c1OC)C(=O)N(c1ccc(O)cc1)C2,-1.66%,–
C[C@]12CC[C@@H]3c4ccc(O)cc4C[C@@H](CCCCCCCCCS(=O)CCCC(F)(F)C(F)(F)F)C3[C@@H]1CC[C@@H]2O (some centres undefined),5.98%,–
COc1ccccc1OCC(=O)Nc1c2c(nn1-c1ccc(F)cc1)CS(=O)(=O)C2,-15.3%,–
O=C(NCCCN1CCCCC1)C1CC(=O)N(CCc2ccccc2)C1 (centres undefined),3.45%,–
C=CC1(C)CC(=O)C2(O)C(C)(O1)C(OC(C)=O)C(O)C1C(C)(C)CCC(O)C12C (centres undefined),2.28%,–
Cc1cc(C)n2nc(CNS(=O)(=O)c3c(F)c(F)c(F)c(F)c3F)nc2n1,7.15%,–
CC(=O)Nc1ccc(C(=O)N(C2=NC(C)CS2)c2ccc(Cl)cc2)cc1 (centres undefined),-7.05%,–
CCOC(=O)c1c(C)[nH]c(C(=O)NCCN2CCOCC2)c1C,6.14%,–
CCCCC(=O)Nc1c2c(nn1-c1ccc([N+](=O)[O-])cc1)CS(=O)(=O)C2,21.7%,–
O=C(c1ccccc1)N1CCN(C(=O)c2cc3nc(-c4ccccc4)cc(C(F)(F)F)n3n2)CC1,-7.71%,–
COC(=O)c1ccccc1NC(=O)C1(S(=O)(=O)c2ccc(Cl)cc2)CC1,3.5%,–
OCC(CO)NC1C[C@](O)(CO)[C@@H](O)[C@H](O)[C@H]1O (some centres undefined),-1.18%,–
CCc1nc2nc(C)c(NS(=O)(=O)c3ccc4c(c3)CCCC4)c(=O)n2[nH]1,-9.81%,–
O=C(Nc1cccc(C(F)(F)F)c1)c1cc(Br)cc(Br)c1O,-2.42%,–
Cc1ccc(C(C(=O)NCC2CCCO2)N(C(=O)c2snc(C(N)=O)c2N)c2ccc(C(C)C)cc2)o1 (centres undefined),5.15%,–
Cc1ccc(CN(C)Cc2cc(=O)oc3cc(C)c(Cl)cc23)cc1,15.9%,–
CC(=O)NC1CCN(CC(=O)Nc2nccs2)CC1,1.35%,–
NNC(=O)CSc1nnc(-c2ccccc2)n1-c1ccccc1,6.34%,–
COCCN1CCN(C(=O)c2cc(COc3ccc(F)cc3Cl)on2)CC1,-5.58%,–
CC(=O)Nc1cccc(Nc2nc(-c3cccs3)nc3ccccc23)c1,6.15%,–
COc1ccccc1N1CCN(C(=O)c2cc(=O)c3cc(C)ccc3o2)CC1,-8.72%,–
CCOc1cc(C(=O)O)ccc1OCCOc1ccccc1,3.09%,–

# — PubChem BioAssay AID2662 (National Center for Advancing Translational Sciences (NCATS), 2010)
